Records with an inconclusive call do not appear. A call without a number means that no potency is given here. Activity calls are given as the source filed them. Calls come from the whole dose curve; as a rule, active = well fitted curve in the direction sought with a large enough effect; inconclusive = small, poorly fitted or top-dose-only effect, or another doubt; inactive = no such curve, though single readings can be large; an effect the other way counts as inactive or inconclusive.
Target: Galactokinase (Homo sapiens) (UniProt P51570)
Assay: qHTS Validation Assay for Inhibitors of Human Galactokinase (GALK) (AID 493189)
Settings: purified human GALK enzyme activity, qHTS 7-point titration; series mostly up to 57.5 µM
Outline: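 GALK (5 nM) with 35 uM ATP and 100 uM galactose in HEPES pH 8.0 with MgCl2, NaCl, DTT and BSA. Reaction ran 1 h at room temperature. Residual ATP read by Kinase-Glo Plus luminescence.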

Chain of Galactokinase (Homo sapiens) (P51570 whole entry, looked up): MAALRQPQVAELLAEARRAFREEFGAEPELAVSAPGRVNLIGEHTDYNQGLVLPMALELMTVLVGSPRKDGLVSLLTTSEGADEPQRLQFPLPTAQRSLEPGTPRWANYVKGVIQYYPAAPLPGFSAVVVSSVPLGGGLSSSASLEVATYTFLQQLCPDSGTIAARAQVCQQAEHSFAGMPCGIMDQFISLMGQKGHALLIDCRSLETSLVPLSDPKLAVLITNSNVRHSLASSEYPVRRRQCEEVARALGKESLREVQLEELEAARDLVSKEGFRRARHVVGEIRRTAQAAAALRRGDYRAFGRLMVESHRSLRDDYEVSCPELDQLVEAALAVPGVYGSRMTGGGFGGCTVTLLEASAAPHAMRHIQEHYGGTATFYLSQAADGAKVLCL

Compound | Potency
CNC(=O)c1cc2c(cn1)[nH]c1ccccc12 | inactive
O=C1Nc2ccc(I)cc2/C1=C/c1cc(Br)c(O)c(Br)c1 | inactive
O=S(=O)(c1cccc2c(Cl)cccc12)N1CCCNCC1 | inactive
N#CC(C#N)=C(N)/C(C#N)=C/c1ccc(O)cc1 | inactive
Cn1c(=O)[nH]c2ncn(C)c2c1=O | inactive
CN1CCCC1CCOC(C)(c1ccccc1)c1ccc(Cl)cc1 (stereo not given) | inactive
CN(C)S(=O)(=O)c1ccc2c(c1)/C(=C/c1cc3c([nH]1)CCCC3)C(=O)N2 | inactive
CCCCCCCCCC(=O)NC(CN1CCOCC1)[C@H](O)c1ccccc1 (stereo not given in full) | inactive
Nc1ccc2c3c(cccc13)C(=O)NC2=O | inactive
NCCNS(=O)(=O)c1cccc2c(Cl)cccc12 | inactive
CCn1c(=O)[nH]c2cc(Cl)c(Cl)cc21 | inactive
CCCc1c(-c2ccc(O)cc2)nn(-c2ccc(O)cc2)c1-c1ccc(O)cc1 | inactive
CSC(=N)N | inactive
Fc1ccc(CN(C2=NCCN2)c2c(Cl)cccc2Cl)cc1 | inactive
N[C@H](C(=O)O)[C@H]1C[C@@H]1C(=O)O | inactive
CC1=C(/C=C/C(C)=C/C=C/C(C)=C\C(=O)O)C(C)(C)CCC1 | inactive
COc1cc(CNC(=O)CCCCCCC(C)C)ccc1O | inactive
CN1C2CCC1CC(OC(c1ccccc1)c1ccccc1)C2 (stereo not given) | inactive
Nc1nc2[nH]c(=O)cnc2c(=O)[nH]1 | inactive
O[Si](CCCN1CCCCC1)(c1ccc(F)cc1)C1CCCCC1 (stereo not given) | inactive
N=S(=O)(O)Cc1noc2ccccc12 | inactive
CC(N)(Cc1ccc(O)c(O)c1)C(=O)O (stereo not given) | inactive

Tested on: not listed separately
Assay: Validation screen for small molecules that induce DNA re-replication in SW480 colon adenocarcinoma cells (AID 504364)
Settings: DNA re-replication phenotype (high-content imaging); series mostly up to 46.1 µM
Outline: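 SW480 cells seeded at 250 per well were exposed to compound or DMSO for 48 hr at 37 C, 5% CO2, then stained with Hoechst for 40 min. DNA content per nucleus was imaged (405 nm ex, 500-530 nm em).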

Compound | Potency
CNC(=O)c1cc2c(cn1)[nH]c1ccccc12 | inactive
O=C1Nc2ccc(I)cc2/C1=C/c1cc(Br)c(O)c(Br)c1 | inactive
O=S(=O)(c1cccc2c(Cl)cccc12)N1CCCNCC1 | inactive
N#CC(C#N)=C(N)/C(C#N)=C/c1ccc(O)cc1 | inactive
CCCCCC(O)CCCC(=O)O (stereo not given) | inactive
Cn1c(=O)[nH]c2ncn(C)c2c1=O | inactive
CN1CCCC1CCOC(C)(c1ccccc1)c1ccc(Cl)cc1 (stereo not given) | inactive
CCCCCCCCCC(=O)NC(CN1CCOCC1)[C@H](O)c1ccccc1 (stereo not given in full) | inactive
Nc1ccc2c3c(cccc13)C(=O)NC2=O | inactive
NCCNS(=O)(=O)c1cccc2c(Cl)cccc12 | inactive
CC#CCOC(=O)c1c(C)nc2sc3c(c2c1N)CCC(O)C3 (stereo not given) | inactive
CCn1c(=O)[nH]c2cc(Cl)c(Cl)cc21 | inactive
CCCc1c(-c2ccc(O)cc2)nn(-c2ccc(O)cc2)c1-c1ccc(O)cc1 | inactive
CSC(=N)N | inactive
Fc1ccc(CN(C2=NCCN2)c2c(Cl)cccc2Cl)cc1 | inactive
N[C@H](C(=O)O)[C@H]1C[C@@H]1C(=O)O | inactive
CC1=C(/C=C/C(C)=C/C=C/C(C)=C\C(=O)O)C(C)(C)CCC1 | inactive
COc1cc(CNC(=O)CCCCCCC(C)C)ccc1O | inactive
CN1C2CCC1CC(OC(c1ccccc1)c1ccccc1)C2 (stereo not given) | inactive
C=CCN1CCc2cc(O)c(O)cc2C(c2ccccc2)C1 (stereo not given) | inactive
Nc1nc2[nH]c(=O)cnc2c(=O)[nH]1 | inactive
N=S(=O)(O)Cc1noc2ccccc12 | inactive
CC(N)(Cc1ccc(O)c(O)c1)C(=O)O (stereo not given) | inactive
